# In paper PMC12136788:
# Changes are numbered by the printed parent chain. Over roughly 24,000 sequences, “enrichment r” has its median near 0.99; the highest 2% begin near 3.7. The entries come from a sample that favours the highest values as a whole.
# T1: UNK ZnF1-3 (human, UniProt Q9C0B0 31-174)
# T1 sequence: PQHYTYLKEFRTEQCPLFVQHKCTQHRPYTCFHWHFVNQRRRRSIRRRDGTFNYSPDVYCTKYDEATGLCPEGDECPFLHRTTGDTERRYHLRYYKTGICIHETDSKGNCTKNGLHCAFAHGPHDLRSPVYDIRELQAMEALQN
# B1: chr3:182775190:182775191:-_ENSG00000078070_ENST00000265594|hu_mus|FALSE|FALSE (ssRNA)
# RNA: GGGAGUUCUACAGUCCGACGAUCCUGCACACUACAGUCUCUUUCAAACAAGUACACUGCGUUGCCAUGGUGAUCACCAAACACCUGGACUUCUACAUGCCUUGGAGUGUCCACGAACUUCUCGAUCAACAUUGCAUCAUCAUUCAACAGAGGAUUGAGCAUCA
# B2: 49705422_49710499_381_CDS_ENSG00000102531_ENST00000398316|human|control|control (ssRNA)
# RNA: GGGAGUUCUACAGUCCGACGAUCAAAGUUGGACCUUCCAUGUGUAGAGUGAGCAUCUACAUCUCCAUAGACUUGUGAAGACUGAUACUGUGGCAUAUACUGUGUUGUCAUGUCUCCAGCUCCAGUCACGGGUGAGUACAUAUGCAACAGAGGAUUGAGCAUCA
# B3: chr1:39494564:39494565:+_ENSG00000168653_ENST00000372967|hu_hu|hu_hu_hu_mus_True|1_1 (ssRNA)
# RNA: GGGAGUUCUACAGUCCGACGAUCAUGCAUUCGCCUCAUCGUUUUGUACCGAAGCAAGCACUCUUCGAAGUCAUCGAACUCUAUCUUGCACUCCUUUUUCGCCCGGGUCCCACCGAUCCCGUGUGCACACUCUAUCCAUUCUUUCAACAGAGGAUUGAGCAUCA
# B4: 117841126_117842589_621_3pUTR_ENSMUSG00000033326_ENSMUST00000106406|mouse|control|control (ssRNA)
# RNA: GGGAGUUCUACAGUCCGACGAUCCUUCUCCACCAGGUCCAGGAUGGUCUUCAGCCGGCCGAUAUUCCACUCAUCAACGUGCUGUUCAUAGAGAGUACCAUUCACGUCUGCUCCAUAGAUGGGAGGAUUGAAUGUGAGGUUUUUCAACAGAGGAUUGAGCAUCA
# B5: chr2:166765161:166765162:+_ENSMUSG00000002718_ENSMUST00000002790|mus_hu|motif|central (ssRNA)
# RNA: GGGAGUUCUACAGUCCGACGAUCGGAUAAACAUAUUGCUUCAAACAUGUAGUGAUUAAAGUGAGGUUUGCUUGGGUUCUUACGGACAGCUAAUAGCUUCUGUGUAAGCUGAGUGAUGAGAGUAGGGAUGUAGGGGAUUAUGGCCAACAGAGGAUUGAGCAUCA
# B6: chr16:8858281:8858282:+_ENSMUSG00000022507_ENSMUST00000023150|mus_mus|FALSE|FALSE (ssRNA)
# RNA: GGGAGUUCUACAGUCCGACGAUCCUCAUGAGGUGAGGAGGUGCUACAUAUUGAAUGCAAUGGAAAAAAGUAACCAGUGCUAAAGUUUUUAAAAAGUUUAAUGGAGCCAAUAAUUCGGCAUAUAAAUUGUGUUCUGGCAGACAUCAACAGAGGAUUGAGCAUCA
# B7: chr16:45382771:45382772:-_ENSMUSG00000022661_ENSMUST00000163230|mus_mus|mus_mus_mus_hu_True|28_38 (ssRNA)
# RNA: GGGAGUUCUACAGUCCGACGAUCCUGGGUCAUGUUAUAAGACAAAUGGACAGGGAGGGCAUGCUUCUCAAAAAAUGUGAGCUAUUGUCUAAGACUAACAAUAUUGCCUAAGUGCUAAAAAUAAGUUAAAUGAAUAAGUUAAGACAACAGAGGAUUGAGCAUCA
# B8: chr16:45382771:45382772:-_ENSMUSG00000022661_ENSMUST00000163230|mus_mus|mus_mus_mus_hu_True|28_108 (ssRNA)
# RNA: B7 RNA with G27A, C30G, A31U, G33A, A36G, G105U, C106A
# B9: chr16:8858281:8858282:+_ENSMUSG00000022507_ENSMUST00000023150|mus_mus|motif|central (ssRNA)
# RNA: B6 RNA with U80G, A81G
# B10: chr16:45382771:45382772:-_ENSMUSG00000022661_ENSMUST00000163230|mus_mus|mus_mus_mus_hu_True|28_48 (ssRNA)
# RNA: B7 RNA with U87A, G105U, C106A
# B11: chr5:128440902:128440903:+_ENSG00000066583_ENST00000173527|hu_mus|hu_hu_hu_mus_True|38_48 (ssRNA)
# RNA: GGGAGUUCUACAGUCCGACGAUCUUGAACGGUGCUGCCAAGUCCUUUGGGGUAUUGUUCCGUUAUGAUAACUGGAAUCCCUAAGAUCCGGGCCCCUUGCAACAAUCUCUGUCCCACACUAAUGAUGUCCCCAAAGUAUUUGAUCAACAGAGGAUUGAGCAUCA
# B12: chr3:133545784:133545785:-_ENSG00000154917_ENST00000285208|hu_mus|motif|central (ssRNA)
# RNA: GGGAGUUCUACAGUCCGACGAUCGAGGAUGUGAGUGUGUGUAUGUGUGCGCGCGAAGGGUGUAUACACAAGUCUAUCUCGGUGUAUAAUUAUGUACACACAUAUAAAAACUAAACACGUGACGUUUCGAUUAUGCUCGUACAUCAACAGAGGAUUGAGCAUCA
# B13: chr1:39494564:39494565:+_ENSG00000168653_ENST00000372967|hu_hu|motif|central (ssRNA)
# RNA: GGGAGUUCUACAGUCCGACGAUCACCUGCACGUCUCAUCGUUUUCUGCCGAAGCAAACACUCUACGAAAUCAUCAUAUUCGGUCUUGCACUCUUUCUCUGCCCGAGUAUAACCGAUUCCAUGUGCACAUUCUAUCCAUUCUUUCAACAGAGGAUUGAGCAUCA
# B14: 121693014_121693134_369_3pUTR_ENSMUSG00000060227_ENSMUST00000078752|mouse|control|control (ssRNA)
# RNA: GGGAGUUCUACAGUCCGACGAUCUUCUCCAAGCGCCCGCGGGCCACCUCGGUGCGCUGGACCUGGCCCUGCAGCUCGGCCACCUCCUCCUGAAGCAGAACGUGGCGGGAGGAGAUGCUCCAGUAGUUGAAGGCAAGGACGACGCAACAGAGGAUUGAGCAUCA
# B15: chr19:47610742:47610743:-_ENSMUSG00000042694_ENSMUST00000049369|mus_hu|FALSE|FALSE (ssRNA)
# RNA: GGGAGUUCUACAGUCCGACGAUCUGGCACCUGGCGGGACUCCUUCAUGUCCAGGAUAUCCCUGAUGUAGAGUUUUGCAAAGGCUAGAAACACAGGAUCCAAACCCCACAAGAGGGAAGGGGUCUCCUCUUCACACCGGCUGGACAACAGAGGAUUGAGCAUCA
# B16: chr16:94646735:94646736:+_ENSMUSG00000040785_ENSMUST00000117648|mus_mus|motif|central (ssRNA)
# RNA: GGGAGUUCUACAGUCCGACGAUCUGUUUUUAACUUUUUCCAGCAGUUCAUAUGAAAUUCUACCUUACAGUAUUGGCAACAGCGGAUUCGUAUAAAACCCUUAAAGUCUGGAUCAGUUAAGUAAAUCUGAAUUUUAGAAUAUCCCAACAGAGGAUUGAGCAUCA
# B17: chr6:145182920:145182921:-_ENSMUSG00000030265_ENSMUST00000032399|mus_hu|motif|central (ssRNA)
# RNA: GGGAGUUCUACAGUCCGACGAUCCUCCUCUUGACCUGCUGUGUCGAGAAUAUCCAAGAGACAGGUUUCUCCAUCAAUUACGGCUUGCUUCCUGUAGGAAUCCUCUAUUGUUGGAUCAUAUUCGUCCACAAAAUGAUUCUGAAUCAACAGAGGAUUGAGCAUCA
# B18: chr7:75932113:75932114:+_ENSG00000106211_ENST00000248553|hu_mus|FALSE|FALSE (ssRNA)
# RNA: GGGAGUUCUACAGUCCGACGAUCCUGCGACCACUCAUCGGGCAACCGGGGCACCCCGAAAGCUUGAUCGAAGAGGCGGCUGUGUGCAGGGUACCAGUCCCGGAAUGGUUCCCAGCUCGGGCUCCGCAGCAGCGAGAAGGGCACCAACAGAGGAUUGAGCAUCA
# B19: chr16:45382771:45382772:-_ENSMUSG00000022661_ENSMUST00000163230|mus_mus|mus_mus_mus_hu_True|28_88 (ssRNA)
# RNA: B7 RNA with C50U, G105U, C106A
# B20: chr16:45382771:45382772:-_ENSMUSG00000022661_ENSMUST00000163230|mus_mus|mus_mus_mus_hu_True|28_68 (ssRNA)
# RNA: B7 RNA with C68G, A69U, A73G, G105U, C106A
# B21: chr16:45382771:45382772:-_ENSMUSG00000022661_ENSMUST00000163230|mus_mus|mus_mus_mus_hu_True|18_28 (ssRNA)
# RNA: B7 RNA with G105U, C106A, A117U, U121A, A123U, G124A, U125A, U126G
# B22: chr16:45382771:45382772:-_ENSMUSG00000022661_ENSMUST00000163230|mus_mus|mus_mus_mus_hu_True|28_78 (ssRNA)
# RNA: B7 RNA with G57A, C66U, G105U, C106A
# Molecular target: T1, UNK ZnF1-3
# Assay: nsRBNS (natural sequence RNA bind-n-seq); RBNS binding buffer (assumed for nsRBNS): 25 mM Tris pH 7.5, 150 mM KCl, 3 mM MgCl2, 0.01% Triton X-100, 500 ug/ml BSA, 20 U/ml SUPERase-In, 4 C; UNK is unkempt and MSI1 is Musashi-1; names of the RNAs are library labels; protein concentration not given here; high values mean tight binding
row,Binder,binding signal
1,B1,0.969 enrichment R
2,B2,0.997 enrichment R
3,B3,0.706 enrichment R
4,B4,1.09 enrichment R
5,B5,1.62 enrichment R
6,B6,5.62 enrichment R
7,B7,12.5 enrichment R
8,B8,10.2 enrichment R
9,B9,3.41 enrichment R
10,B10,7.16 enrichment R
11,B11,0.772 enrichment R
12,B12,1.66 enrichment R
13,B13,0.521 enrichment R
14,B14,0.777 enrichment R
15,B15,0.707 enrichment R
16,B16,1.03 enrichment R
17,B17,0.665 enrichment R
18,B18,1.04 enrichment R
19,B19,5.11 enrichment R
20,B20,6.96 enrichment R
21,B21,9.98 enrichment R
22,B22,12.8 enrichment R
